In the library only some 4.7% were active in any assay of this set; here they are far more common.
tim10-1 inh: inhibits growth of tim10-1 mutant yeast; S. cerevisiae tim10-1 ts strain growth, BacTiter-Glo, 24 h; inhibition, % at 20 µM; 2.2% of 330,000 active;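 active = inhibition of at least 40%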;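 also: mutant grown at 25 °C; 0% = DMSO wells with yeast and 100% = wells holding no yeast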
TIM10 inh: inhibits growth of TIM10 yeast strain. 1.4% of 330,000 active. S. cerevisiae TIM10 strain growth, BacTiter-Glo luminescence, 24 h. inhibition, % at 10 µM;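 active = inhibition of 40% or more at the single tested concentration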;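 also: wild-type TIM10 isogenic control strain grown at permissive 25 °C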
ATG4B inh: blocks human ATG4B protease cleavage of LC3 substrate; ATG4B cleavage of LC3-PLA2, NBD-HPC fluorescence, 1 h; AID 504462; Q9Y4P1; 0.51% of 340,000 active; inhibition, % at 8.33 µM; in the data active = inhibition above about 40%
Target sequence (Q9Y4P1 whole entry, looked up): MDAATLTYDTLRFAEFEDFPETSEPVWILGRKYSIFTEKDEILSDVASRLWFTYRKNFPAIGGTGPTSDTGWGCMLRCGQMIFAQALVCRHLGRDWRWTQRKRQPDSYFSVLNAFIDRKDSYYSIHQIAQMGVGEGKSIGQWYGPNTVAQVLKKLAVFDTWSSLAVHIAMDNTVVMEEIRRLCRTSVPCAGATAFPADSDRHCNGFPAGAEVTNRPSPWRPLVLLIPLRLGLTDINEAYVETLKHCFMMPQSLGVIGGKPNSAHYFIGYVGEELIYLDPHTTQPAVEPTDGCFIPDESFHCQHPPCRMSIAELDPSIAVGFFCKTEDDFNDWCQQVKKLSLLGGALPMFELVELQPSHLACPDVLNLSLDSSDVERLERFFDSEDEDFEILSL
tim23-1 inh: tim23-1 yeast growth inhibition. S. cerevisiae tim23-1 growth, BacTiter-Glo luminescence, 24 h. 1.3% of 330,000 active. inhibition, % at 20 µM. AID 463212;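 active = growth inhibition of the mutant yeast at or above 50%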;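 also: temperature-sensitive mutant grown at 25 °C; plate controls were DMSO-treated mutant yeast for no effect and medium wells lacking yeast for full effect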
SKKanGAS inh: inhibitors of SKKanGAS S. pyogenes growth in kanamycin (SK-promoter or general growth effect). inhibition, % at 7.5 µM. 1.3% of 300,000 active. BacTiter-Glo, 6 h;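 active = mean replicate score, as percent of positive control median, at least 50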;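 also: strain carries kanamycin resistance gene driven by streptokinase promoter and grows in 40 µg/ml kanamycin; loss of luminescence reflects streptokinase promoter inhibition or plain growth inhibition; 0% = median of DMSO wells and 100% = positive control at its reference dose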
PfHsp90 set2: growth inhibition of yeast expressing Plasmodium Hsp90; S. cerevisiae expressing PfHsp90, BacTiter-Glo ATP, 48 h; yeast lacking PDR1 and PDR3 efflux regulators; inhibition, % at 9.4 µM; 0.32% of 310,000 active;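 active = every replicate shows inhibition above about 80%, whatever the replicate mean, limit read from the data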;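 also: 0% = DMSO neutral controls and 100% = 20 µM radicicol positive controls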
tim23-1 conf: confirmation of tim23-1 mutant yeast growth inhibitors. shares compounds with tim23-1 inh. S. cerevisiae tim23-1 growth, BacTiter-Glo luminescence, 24 h. inhibition, % at 20 µM. 83% of 4,400 active. AID 463218;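 active = inhibition above about 39% in either of two replicate wells at 20 µM, limit read from the data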;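 also: temperature-sensitive tim23-1 mutant grown at 25 °C; 0% = DMSO wells with yeast and 100% = medium wells without yeast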
* hit, by the source's call; x = no result shown.

SMILES	tim10-1 inh	TIM10 inh	ATG4B inh	tim23-1 inh	SKKanGAS inh	PfHsp90 set2	tim23-1 conf
C#C[C@]1(O)CC[C@H]2[C@@H]3CCC4=Cc5oncc5C[C@]4(C)[C@H]3CC[C@@]21C	39.8	7.3	-3.9	50.1*	-13.9	-7.5	49.5*
CN(C)C=Nc1ncc2c3ccccc3n(Cc3ccccc3)c2c1C#N	11.5	5.5	-6.7	3.2	-10.6	-12.0	x
CC(C)C(=O)Nc1ncc(Cc2cccc(Cl)c2)s1	37.6	30.9	-1.4	54.6*	22.1	-54.5	40.2*
O=C(CNC(=O)C12CC3CC(CC(C3)C1)C2)OCc1ccc(F)cc1Cl	21.7	28.2	7.3	51.6*	x	18.0	60.5*
O=C(O)c1ccc(N=Cc2c(O)ccc3oc4c(c23)CCCC4)cc1	13.7	24.9	3.8	65.7*	15.4	-20.5	71.2*
CC1CC1C(=O)Nc1nc2ccc(Cl)cc2s1 (stereo unspecified)	39.6	34.0	4.2	55.7*	5.5	-66.6	53.2*
COc1ccc(/C(N)=N/OC(=O)CCc2ccccc2)cc1OC	9.2	17.6	3.1	-1.1	-4.4	19.3	x
O=C(OCC(=O)N1CCN(Cc2ccccc2)CC1)c1ccc(Cl)cc1	-29.6	-13.6	-4.8	-157.5	-13.6	5.8	x
COc1ccc(-n2nnnc2SCC(=O)c2cccc(OC)c2)cc1	31.0	24.5	-1.1	34.2	-10.4	-3.6	x
O=C(O)CCCNS(=O)(=O)c1ccc(Br)s1	-3.6	5.7	-7.4	-0.6	-2.5	-16.6	x
Cc1[nH]n(-c2ccccc2)c(=O)c1C(c1cccc([N+](=O)[O-])c1)c1c(C)[nH]n(-c2ccccc2)c1=O	34.3	38.3	1.0	56.4*	-2.7	11.1	60.2*
Nc1ccc2c(c1)C(=O)c1ccccc1C2=O	6.1	1.7	3.5	-3.5	-8.2	x	x
Cc1ccc(NC(=O)CC(=O)Nc2ccc(C)c(C)c2)cc1C	-37.3	-5.1	7.5	0.3	15.2	9.4	x
O=C(Nc1ccc2oc(=O)ccc2c1)c1ccccc1[N+](=O)[O-]	5.3	3.4	-3.6	13.6	-23.1	-25.7	x
Cc1ccc(N2N=C(C(=O)O)CCC2=O)cc1Cl	-18.4	2.1	1.9	16.7	-0.3	4.8	x
Cc1nn(CC(O)c2ccccc2)c(C)c1Br (stereo unspecified)	20.4	-12.6	-1.5	7.2	2.5	4.9	x
CCOc1cc(/C=C2\COc3ccccc3C2=O)cc(Br)c1OCC(=O)N(C)C	9.6	1.9	-6.3	50.0*	-0.7	47.4	56.5*
COC(=O)c1ccc2nc(NC(=O)C3CC3)sc2c1	33.7	32.9	-3.5	51.3*	-3.1	12.2	50.4*
CC1(C)CC(=O)C(C2C3=C(CC(C)(C)CC3=O)Oc3ccccc32)C(=O)C1 (stereo unspecified)	10.6	20.8	1.4	41.1	-5.4	3.4	x
Cn1c(CNC(=O)CNC(=O)c2cccc(Cl)c2)cc(=O)n(C)c1=O	-6.8	-0.5	5.3	-10.3	-0.4	29.1	x
CN(C)S(=O)(=O)c1ccc(C(=O)OCn2nnc3ccccc3c2=O)cc1	5.0	-11.0	-12.6	53.9*	-3.0	-1.3	31.9
NC(=O)c1ccc(N=Cc2c(O)ccc3ccccc23)cc1	22.1	10.9	-16.0	57.3*	-11.6	-11.8	45.0*
O=C(O)Cc1cn(-c2ccccc2)nc1-c1ccc(Cl)cc1	10.2	0.2	-5.2	14.2	17.1	21.3	x
Cn1c(NCC(O)CO)nc2c1c(=O)n(Cc1ccc(Cl)c(Cl)c1)c(=O)n2C (stereo unspecified)	-3.6	0.1	-6.8	0.6	-2.1	12.0	x
Cc1ccc(C(=O)SC2=NCCS2)cc1	2.7	25.8	7.9	73.2*	-0.2	25.1	49.3*
SMILES	tim10-1 inh	TIM10 inh	ATG4B inh	tim23-1 inh	SKKanGAS inh	PfHsp90 set2	tim23-1 conf
COC(=O)c1ccsc1NC(=O)CSc1nnnn1Cc1ccccc1	34.9	10.7	-8.4	50.9*	x	-1.7	37.5
O=C(O)c1ccc(N=Cc2c(O)ccc3ccccc23)cc1	8.1	11.6	0.8	58.4*	0.1	5.2	56.2*
CC(C)CN1C(=O)c2ccc(NC(=O)c3ccco3)cc2C1=O	10.4	30.9	2.1	52.4*	-7.9	18.4	52.9*
CC1CCCCN1C(=O)c1cc(-c2ccc3c(c2)OCO3)on1 (stereo unspecified)	-8.9	-4.4	-7.1	92.0*	-6.4	-0.2	27.8
COc1ccc(/C(C)=N/NC(=O)CNC(=O)c2ccco2)cc1	-4.3	-4.8	-4.8	-5.8	-3.6	-15.0	x
CCOc1cc(/C=C2/C(=O)ON=C2C)ccc1OCc1ccccc1	30.3	20.8	-1.2	32.9	-6.0	x	x
CC1=C(C(=O)O)N2C(=O)[C@@H](NC(=O)[C@H](N)c3ccc(O)cc3)[C@H]2SC1	x	x	-11.5	x	x	5.6	x
COc1ccc(CCC(C)NCc2ccc(C(F)(F)F)cc2)cc1 (stereo unspecified)	10.8	-19.7	-1.6	7.2	3.6	14.5	x
CCOc1ccc(NC(=O)CSc2nnc(C3CC3)n2C)cc1S(=O)(=O)N1CCCCC1	11.2	10.2	-3.6	-9.7	x	x	x
COc1ccc2c(c1)NC(c1ccc(N(C)C)cc1)c1cccn1-2 (stereo unspecified)	39.0	35.5	1.1	56.4*	28.2	-0.6	60.7*
CC1(C)CC2CC(C)(CN2S(=O)(=O)c2ccc(F)cc2F)C1 (stereo unspecified)	39.8	30.3	-42.1	51.6*	x	x	48.6*
Cc1ccc(NC(=S)N/C(=N/S(=O)(=O)c2ccccc2)c2ccccc2)cc1	39.0	38.4	-1.4	26.1	10.5	-6.0	x
Cc1c(C(=O)c2ccc(F)cc2F)c2ccccn2c1CCC#N	27.5	15.4	12.6	18.3	-4.0	18.8	x
O=C(CCl)Nc1cn(-c2ccccc2)nc1-c1ccccc1	30.4	13.7	-3.9	59.7*	10.5	-16.9	6.1
O=C(O)c1cc(NS(=O)(=O)c2ccc(NCc3ccccc3)c([N+](=O)[O-])c2)cc(C(=O)O)c1	-1.7	0.3	10.2	-1.7	3.7	-28.2	x
CCn1c(/C=C/c2ccccc2C)nc2ccccc2c1=O	6.0	-41.2	5.1	9.5	-1.4	0.6	x
COc1ccc2c(c1)C(=O)N(c1ccc(C)cc1C)C(=O)C2(C)C	32.5	36.0	-0.4	55.1*	3.5	-10.3	56.8*
S=C(NCCCN1CCOCC1)N1CCN(c2nc(-c3ccc(Cl)cc3)cs2)CC1	17.1	30.4	-21.1	27.4	-19.9	11.9	x
O=C(Cc1cccs1)Nc1ccc(-c2nc3ccccc3[nH]2)cc1	4.6	2.1	-6.9	7.9	3.6	16.3	x
COc1cc(CCC(=O)Nc2c(C(=O)N3CCN(c4ccccc4)CC3)oc3ccccc23)on1	31.9	7.4	-0.5	34.9	5.6	6.0	x
